A selection: hits, their analogues and other compounds. The true share with any hit is near 10%.
HP1b chromo inh – inhibitors of HP1-beta chromodomain binding to methylated histone tails; P83916; AlphaScreen HP1-beta / biotin-H3K9me3 peptide binding; Potency, µM (series often up to 114 µM), most hits filed as inhibitors; hit rate 0.56% among 390,000; AID 540317; note: nearly all actives have a fitted effect of over 70% in size
Target sequence (P83916 whole entry, looked up): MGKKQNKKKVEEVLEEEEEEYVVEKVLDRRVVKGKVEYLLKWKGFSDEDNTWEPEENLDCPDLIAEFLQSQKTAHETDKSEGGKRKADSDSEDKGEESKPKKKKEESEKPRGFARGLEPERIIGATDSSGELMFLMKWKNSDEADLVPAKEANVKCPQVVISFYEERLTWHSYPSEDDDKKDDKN
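Compound inhibition of the preformed complex between 50 nM HP1-beta and 50 nM biotinylated H3K9me3 peptide was read by AlphaScreen. Buffer was PBS pH 7.4 with 0.01% Tween-20. Incubations ran 30 min at room temperature, with 10 ug/mL donor/acceptor beads.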
G9a block – G9a (human) methyltransferase inhibition; G9a H3K9 monomethylation, AlphaScreen, 2 h; Potency, µM (titrated, usually from 102 µM), hits mostly inhibitors; hit rate 8.8% among 350,000; AID 504332; note: nearly all actives have a fitted effect of over 75% in size
Target sequence (Q96KQ7 913-1193 limits assumed): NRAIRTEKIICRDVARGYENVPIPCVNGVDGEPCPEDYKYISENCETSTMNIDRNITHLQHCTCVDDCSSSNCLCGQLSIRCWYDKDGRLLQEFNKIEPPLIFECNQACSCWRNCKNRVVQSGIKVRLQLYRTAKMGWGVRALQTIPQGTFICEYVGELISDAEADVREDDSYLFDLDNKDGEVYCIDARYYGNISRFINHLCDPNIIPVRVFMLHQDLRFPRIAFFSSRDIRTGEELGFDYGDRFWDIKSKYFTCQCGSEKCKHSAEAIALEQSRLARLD
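Quantitative HTS format: methyltransferase activity on a biotin-tagged H3K9 peptide is measured by AlphaScreen, using a rabbit anti-monomethyl-H3K9 antibody with streptavidin donor and anti-IgG acceptor beads. Final levels are 20 nM enzyme, 500 nM peptide, 20 uM SAM; 2 h RT.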
BAZ2B block – blocks human BAZ2B; Q9UIF8; AlphaScreen BAZ2B-H3K14Ac peptide displacement; Potency, µM (highest dose often 114 µM), actives largely listed as inhibitors; hit rate 4.4% among 360,000; note: nearly all actives have a fitted effect of over 60% in size
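AlphaScreen displacement: compounds (up to 110uM) incubated 30 min at room temperature with a preformed 50 nM BAZ2B/50 nM biotinylated H3K14Ac peptide complex in PBS pH 7.4 with Tween-20. Donor and acceptor beads at 10 ug/mL final added, 20 min light-protected before reading.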
JMJD2A Tudor – inhibitors of human JMJD2A Tudor domain; AID 504339; AlphaScreen JMJD2A-Tudor / H3K4me3 peptide binding; Potency, µM (series often up to 114 µM), most hits filed as inhibitors; hit rate 4.4% among 390,000; O75164; note: nearly all actives have a fitted effect of over 50% in size
GLS inhibitor – inhibitors of human glutaminase (GLS) | AID 624170 | GLS enzymatic activity, qHTS titration | Potency, µM (doses to about 45.5 µM), hits mostly inhibitors | hit rate 0.21% among 410,000
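Assay buffer: 45 mM KH2PO4 pH 8.2, 0.02% Tween-20. hKGA acts on L-glutamine (1 mM solution added); product glutamate is reported by an oxidase/peroxidase Amplex Red coupling, with fluorescence taken at baseline and 30 min.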
Each line names hits and unclear results; the compound was inactive in the other large screens. Calls come from the whole dose curve; as a rule, active = well fitted curve in the direction sought with a large enough effect; inconclusive = small, poorly fitted or top-dose-only effect, or another doubt; inactive = no such curve, though single readings can be large; an effect the other way counts as inactive or inconclusive.

COc1cc(C(=O)NC(=S)Nc2ccc(Cl)c(C(=O)O)c2)cc(OC)c1OC	none (no result: G9a block)
COc1ccc(N(CC(=O)NCc2ccc3c(c2)OCO3)S(=O)(=O)c2c(C)nn(C)c2C)cc1	G9a block 79.4µM
Cc1oc(-c2cc(F)ccc2F)nc1CN1CCN(c2cnccn2)CC1	BAZ2B block 71µM (no result: G9a block)
Cc1ccc(NC(=O)COC(=O)C2CC(=O)N(Cc3ccccc3)C2)cc1S(=O)(=O)N(C)C (centres undefined)	G9a block 40µM
COc1cccc(CC(=O)OC(C)C(=O)Nc2ccc(N3CCOCC3)cc2)c1 (centres undefined)	G9a block 50.1µM
O=C1NC[C@H](CCCCN2C[C@H](Cc3ccc(O)cc3)N(CCc3ccccc3)C(=O)C2=O)N(CC2CCCCC2)C1=O	none (no result: HP1b chromo inh, G9a block, BAZ2B block, JMJD2A Tudor)
Cc1c(O)ccc(NS(=O)(=O)c2ccccc2)c1C	none
CCOC(=O)C(NS(=O)(=O)c1ccccc1)(C(F)(F)F)P(=O)(OCC(C)C)OCC(C)C (centres undefined)	G9a block 10µM
Cc1cn(CC(=O)NCCN2CCOCC2)c(=O)[nH]c1=O	none (no result: G9a block, BAZ2B block)
O=C(NC(NNc1ccc([N+](=O)[O-])cc1)(C(F)(F)F)C(F)(F)F)c1ccc(F)cc1	HP1b chromo inh inconclusive, G9a block 13µM, BAZ2B block inconclusive, JMJD2A Tudor inconclusive
COc1cccc(C(c2nnnn2C2CCCC2)N2CCN(C/C=C/c3ccccc3)CC2)c1OC (centres undefined)	none (no result: HP1b chromo inh, G9a block, BAZ2B block, JMJD2A Tudor)
CCc1nc2c(OCc3cc(Cl)cc(Cl)c3)cccn2c1N(C)C(=O)c1ccc(OC)cc1	none (no result: HP1b chromo inh, G9a block, BAZ2B block, JMJD2A Tudor)
O=C(c1ccc(Cn2cc(Cl)c([N+](=O)[O-])n2)cc1)N1CCN(Cc2ccccc2)CC1	G9a block 50µM
CC(=O)C1=C(C)NC(SCC(=O)c2ccccc2)=C(C#N)C1CC(C)C (centres undefined)	G9a block inconclusive, BAZ2B block inconclusive, JMJD2A Tudor 56.2µM
CC1(C)CC(NC(=O)C2CCN(S(=O)(=O)c3ccc(Cl)c(C(F)(F)F)c3)CC2)CC(C)(C)N1	none (no result: G9a block, BAZ2B block)
CCCCN1C(=O)N(C)C2NC(=O)NC21 (centres undefined)	none
COC(=O)C(C)Sc1n[nH]c(=S)s1 (centres undefined)	HP1b chromo inh inconclusive, G9a block 6.3µM, BAZ2B block inconclusive, JMJD2A Tudor 40µM
Cc1ccc2c(c1)c1c(n2C)-c2[nH]ncc2CC1	HP1b chromo inh inconclusive, G9a block inconclusive, BAZ2B block 44.7µM, JMJD2A Tudor inconclusive
CCN(CC)C(=O)CSc1nc2cc3c(cc2c(=O)n1Cc1ccc(C(=O)NCCc2ccc(OC)c(OC)c2)cc1)OCO3	none
Cc1c(C(=O)NC(=S)Nc2ccc(NC(=O)c3cccs3)cc2)oc2ccccc12	G9a block 1.4µM, BAZ2B block 50µM
O=c1c2ccccc2nc(-c2ccc([N+](=O)[O-])cc2)n1O	BAZ2B block inconclusive, JMJD2A Tudor inconclusive
CCCc1cc(=O)n2[nH]c(-c3cc(OC)c(OC)c(OC)c3)nc2n1	G9a block 45µM
O=C(NC1CCCC1)c1cnn(-c2ccc(F)cc2F)c1C1CCNCC1	none
COc1ccc(CNC(=O)C2=CC(c3cccc(OC)c3)=NS(=O)(=O)N2C)cc1	JMJD2A Tudor inconclusive
CCCC(=O)Nc1nc2nc(-c3ccccc3)cc(=O)n2[nH]1	none
COc1ccc(N2CCN(C(=O)Nc3ccc(Cl)cc3)CC2)cc1	G9a block inconclusive
CC(Cc1n[nH]c(=S)n1N)c1ccccc1 (centres undefined)	HP1b chromo inh inconclusive, G9a block 7.94µM, JMJD2A Tudor 3.16µM
Oc1c(C(c2ccccc2)N2CCOCC2)sc2nc(-c3ccco3)nn12 (centres undefined)	none
Fc1ccc(Cc2cn3cc(-c4ccc(F)cc4)nc3s2)cc1	none
CCOc1ccc(NC(=O)Nc2nnc(N3CCCCC3C)s2)cc1 (centres undefined)	BAZ2B block inconclusive
COc1ccccc1C1C(C(=O)c2sc(C)nc2C)=C(O)C(=O)N1CCN1CCOCC1 (centres undefined)	G9a block 40µM
COc1ccc(Br)cc1-c1nc(C)c(C(C)=O)n1O	G9a block 10µM
CCN(CC)CCNC(=O)c1cc(Br)c(N)cc1OC	none
CCCCn1c(=O)[nH]c(=O)c2c1nc(Cn1ncc(Cl)c(Cl)c1=O)n2CCC	G9a block 35µM, JMJD2A Tudor inconclusive
O=C(O)c1cccc2c1C(=O)c1cc([N+](=O)[O-])ccc1-2	none (no result: G9a block, BAZ2B block)
CC(C)Oc1ccc(C(=O)N(Cc2ccc(N(C)C)cc2)Cc2ccco2)cc1	HP1b chromo inh inconclusive, G9a block 11.2µM, BAZ2B block 12.6µM, JMJD2A Tudor 25.1µM
O=C(Cc1cccc(C(F)(F)F)c1)Nc1cc(S(=O)(=O)N2CCOCC2)ccc1N1CCCC1	none
CCCCCCCCCCCCCCCC(=O)OCC(COC(=O)CCCCCCCCCCCCCCC)OC(=O)CCCCCCCCCCCCCCC	none (no result: HP1b chromo inh, BAZ2B block, JMJD2A Tudor)
Cc1nn(-c2ccccc2)c(C)c1/C=N/n1c(-c2ccc(C(C)(C)C)cc2)n[nH]c1=S	HP1b chromo inh inconclusive, BAZ2B block inconclusive, JMJD2A Tudor inconclusive
Cc1cc(C)c(NC(=O)CN2C(=O)CCSc3ccc(S(=O)(=O)N4CCCC4)cc32)c(C)c1	none
O=C(O)CNc1ccccc1C(=O)O	BAZ2B block inconclusive, JMJD2A Tudor 56µM (no result: G9a block)
CCOc1ccc(OCCC(=O)NNC(=O)c2nn(C)c(=O)c3ccccc23)cc1	G9a block inconclusive, BAZ2B block 71µM, JMJD2A Tudor inconclusive
COc1ccc(C(CNC(=O)C(C)(C)Oc2ccc(Cl)cc2)N2CCOCC2)cc1 (centres undefined)	none (no result: G9a block, BAZ2B block)
COc1ccc(N2CCN(c3ccc(NC(=O)NN)cc3)CC2)cc1	G9a block 44.7µM, JMJD2A Tudor inconclusive, GLS inhibitor inconclusive
O=S(=O)(Nc1ccc(O)c(NS(=O)(=O)c2ccccc2)c1)c1ccccc1	G9a block 0.316µM, BAZ2B block inconclusive, JMJD2A Tudor 63.1µM
CNC(=S)Nc1cccc(C(C)=O)c1	none
CCOc1ccccc1-n1nnnc1SCC(=O)NC(=O)NCc1ccco1	G9a block 79.4µM, BAZ2B block 50.1µM, JMJD2A Tudor inconclusive, GLS inhibitor inconclusive
Cc1nc(N)c(C#N)c(-c2ccccc2)c1C	none
O=C(C(=O)N1CCN(c2ccccc2Cl)CC1)c1c[nH]c2ccccc12	BAZ2B block 50µM, JMJD2A Tudor inconclusive
Oc1ccc(CN2CCN(c3ccccc3)CC2)c2cccnc12	G9a block 3.16µM, BAZ2B block inconclusive
NC(=O)C1CCN(c2ncnc3c2c(-c2ccccc2)cn3-c2ccccc2)CC1	G9a block 50µM, BAZ2B block inconclusive, JMJD2A Tudor inconclusive
O=C(O)c1ncc(-c2ccccc2)cn1	HP1b chromo inh inconclusive, G9a block 8.9µM, JMJD2A Tudor 10µM (no result: BAZ2B block)
Cc1ccc(C)n1-c1ccc(C(=O)NCc2ccncc2)cc1	JMJD2A Tudor inconclusive (no result: BAZ2B block)
Cc1ccc(-n2ncc(C(=O)NCCc3c[nH]c4ccccc34)c2C2CCN(C(=O)OC(C)(C)C)CC2)cc1C	JMJD2A Tudor inconclusive
CN(C)c1ccc(N/C=C/C(=O)c2ccccc2)cc1	G9a block 5.6µM, BAZ2B block inconclusive, JMJD2A Tudor inconclusive
O=C(CNCc1ccccc1Cl)Nc1ccccc1N1CCCCC1	HP1b chromo inh inconclusive, G9a block 10µM, BAZ2B block 22µM, JMJD2A Tudor 22µM
O=C(c1cccc(Cl)c1)N(Cc1cccc(F)c1)C1CCS(=O)(=O)C1 (centres undefined)	none

From PubChem
